PubChem BioAssay (EPA / NIEHS)
Where a structure was tested more than once in an assay, its records may differ in their call. Calls of active or inactive are those of the source. Rule for the calls: active = hit-call score of the fitted dose curve at least 0.9, where 1 is the maximum; inactive = score below 0.9.

What was measured:
[1] = ATG_GRE_CIS: Attagene CIS-FACTORIAL HepG2 Assay for human Glucocorticoid Response Elements (GRE) (AID 2282947); details: HepG2 GRE cis-reporter, Attagene multiplex mRNA; actives raise or lower the signal
In short: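 Transiently transfected HepG2 cells carrying GRE cis-reporter units (endogenous TF activity) dosed 24 h; reporter mRNA quantified by RT-PCR, 6-FAM labelling, HpaI digestion and capillary electrophoresis. Bidirectional fit versus DMSO baseline.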

[2] = ATG_ISRE_CIS: Attagene CIS-FACTORIAL HepG2 Assay for human Interferon Regulatory Factor 1 (IRF1) binding to an Interferon-Stimulated Response Element (ISRE) (AID 2282948); details: HepG2 ISRE cis-reporter (Attagene), mRNA transcription readout; actives raise or lower the signal
In short: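 HepG2 cells transiently transfected with multiplexed cis-promoter reporter units; after 24 h compound exposure, reporter mRNA quantified by RT-PCR, FAM labelling, HpaI digestion and capillary electrophoresis. Bidirectional fit versus DMSO baseline.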

[3] = ATG_M_32_CIS: Attagene CIS-FACTORIAL HepG2 Assay for M32 Transcription Factor (Internal Marker) (AID 2282949); details: HepG2 Attagene cis-factorial M32 reporter, mRNA; actives raise or lower the signal;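 note: background control marker of the multiplexed CIS panel rather than a real target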
In short: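 HepG2 cells transiently transfected with multiplexed cis-regulated reporter units, dosed 24 h. Reporter mRNA quantified by RT-PCR, 6-FAM labelling, HpaI digestion and capillary electrophoresis; bidirectional fit vs DMSO.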

[4] = ATG_M_06_CIS: Attagene CIS-FACTORIAL HepG2 Assay for M06 Transcription Factor (Internal Marker) (AID 2282950); details: HepG2 Attagene CIS-FACTORIAL M06 internal marker reporter; actives raise or lower the signal
In short: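 One of many multiplexed endpoints: HepG2 reporter mRNA after 24 h dosing, detected by RT-PCR and capillary electrophoresis fluorescence; gain or loss of signal analysed against DMSO.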

[5] = target: Hepatocyte nuclear factor 6 (Homo sapiens) (UniProt Q9UBC0); assay: ATG_HNF6_CIS: Attagene CIS-FACTORIAL HepG2 Assay for human Hepatocyte Nuclear Factor 6 (HNF6) (AID 2282952); details: HepG2 Attagene cis-factorial HNF6 reporter transcription; actives raise or lower the signal
In short: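 Transiently transfected HepG2 cells expressing cis-regulated reporter transcription units were exposed to chemical for 24 h in a 24-well format. Reporter transcript abundance was determined by fluorescence capillary electrophoresis.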

[6] = target: Heat shock factor protein 1 (Homo sapiens) (UniProt Q00613); assay: ATG_HSE_CIS: Attagene CIS-FACTORIAL HepG2 Assay for human Heat Shock Transcription Factor 1 (HSE) (AID 2282953); details: HepG2 HSE cis-reporter, Attagene RNA transcription; actives raise or lower the signal
In short: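 Using HepG2 with transfected cis-driven reporter constructs, compound effects on endogenous factor activity are scored as reporter mRNA change at 24 h. Detection: RT-PCR, HpaI digestion, capillary electrophoresis; bidirectional fitting to DMSO.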

[7] = ATG_MRE_CIS: Attagene CIS-FACTORIAL HepG2 Assay for human Metal Responsive Element (MRE) (AID 2282954); details: HepG2 MRE cis-reporter transcription, Attagene multiplex; actives raise or lower the signal
In short: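 HepG2 cells transiently transfected with cis-element-driven reporter units; mRNA measured 24 h after dosing. Reporter transcripts quantified by RT-PCR, FAM labelling, HpaI digestion and capillary electrophoresis; bidirectional fit versus DMSO.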

[8] = ATG_PBREM_CIS: Attagene CIS-FACTORIAL HepG2 Assay for human Phenobarbital-responsive Enhancer Module (PBREM) (AID 2282955); details: HepG2 PBREM cis-reporter, Attagene multiplexed transcription; actives raise or lower the signal
In short: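 Readout: reporter mRNA, fluorescent RT-PCR fragments separated by capillary electrophoresis. System: HepG2 transiently transfected with cis-regulated reporter units. Exposure: 24 h. Analysis: bidirectional, DMSO baseline.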

[9] = target: Paired box protein Pax-6 (Homo sapiens) (UniProt P26367); assay: ATG_Pax6_CIS: Attagene CIS-FACTORIAL HepG2 Assay for human Paired Box 6 (PAX6) (AID 2282956); details: HepG2 CIS-FACTORIAL PAX6 reporter transcription, RNA readout; actives raise or lower the signal
In short: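 HepG2 cells transiently transfected with multiplexed cis-promoter reporter units (endogenous TF activity) were dosed for 24 h. Reporter mRNA was quantified by RT-PCR, 6-FAM labeling, HpaI digestion and capillary electrophoresis; bidirectional fitting versus DMSO baseline.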

[10] = ATG_RORE_CIS: Attagene CIS-FACTORIAL HepG2 Assay for human RAR-related Orphan Receptor Element (RORE) (AID 2282959); details: HepG2 Attagene cis-factorial RORE reporter, mRNA; actives raise or lower the signal
In short: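 Measured here: transcript induction of a cis-regulated reporter in HepG2 cells transiently transfected via FuGene 6. After 24 h, RNA was processed by RT-PCR and fluorescent capillary electrophoresis; DMSO defined baseline activity.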

[11] = ATG_Sox_CIS: Attagene CIS-FACTORIAL HepG2 Assay for human SRY-box transcription factor (SOX) (AID 2282960); details: HepG2 Attagene cis-factorial SOX reporter, mRNA; actives raise or lower the signal
In short: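 Using transiently transfected HepG2 cells, reporter transcription driven by cis elements was assessed 24 h after dosing. Signal was fluorescence of capillary-separated RT-PCR products, with DMSO defining baseline activity.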

[12] = target: Transcription factor Sp1 (Homo sapiens) (UniProt P08047); assay: ATG_Sp1_CIS: Attagene CIS-FACTORIAL HepG2 Assay for human Specificity Protein 1 (Sp1) (AID 2282961); details: HepG2 Sp1 cis-reporter transcription, actives raise or lower the signal
In short: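 After transient transfection of HepG2 cells with cis-promoter reporter units and 24 h chemical treatment, reporter transcripts were quantified by RT-PCR and capillary electrophoresis fluorescence. Gain- and loss-of-signal fitted against DMSO.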

[13] = ATG_SREBP_CIS: Attagene CIS-FACTORIAL HepG2 Assay for human Sterol Regulatory Element Binding (SREBP) (AID 2282962); details: HepG2 Attagene cis-factorial SREBP reporter, mRNA; actives raise or lower the signal
In short: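 HepG2 cells transiently transfected with multiplexed cis-element reporter units report endogenous transcription factor activity. After 24 h of chemical exposure, reporter mRNA was quantified by RT-PCR, 6-FAM labelling, HpaI digestion and capillary electrophoresis; bidirectional fits used DMSO as baseline.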

[14] = target: Signal transducer and activator of transcription 3 (Homo sapiens) (UniProt P40763); assay: ATG_STAT3_CIS: Attagene CIS-FACTORIAL HepG2 Assay for human Signal Transducer and Activator of Transcription 3 (STAT3) (AID 2282963); details: HepG2, Attagene cis-factorial STAT3 reporter transcription; actives raise or lower the signal
In short: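 HepG2 cells transiently transfected with multiple cis-element-driven reporter units report endogenous transcription factor activity. After 24 h compound exposure, reporter mRNA is measured by RT-PCR, 6-FAM labelling, HpaI digestion and capillary electrophoresis. Fitted bidirectionally versus DMSO.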

[15] = ATG_TA_CIS: Attagene CIS-FACTORIAL HepG2 Assay for human TA Basal Promoter (AID 2282964); details: HepG2 Attagene CIS-factorial TA basal promoter reporter; actives raise or lower the signal
In short: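 Transient MRTU transfection of HepG2 preceded 24 h compound exposure. Reporter mRNA levels were then read by RT-PCR with capillary electrophoresis, and this background-control endpoint was fitted bidirectionally to DMSO.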

[16] = ATG_TCF_b_cat_CIS: Attagene CIS-FACTORIAL HepG2 Assay for human T-Cell-Factor with beta-catenin (TCF/b-cat) (AID 2282965); details: HepG2 TCF/beta-catenin cis-reporter transcription, actives raise or lower the signal
In short: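 Cells of the HepG2 line carry transiently transfected reporter units whose promoters respond to endogenous factors. Twenty-four hours post-dosing, reporter mRNA induction is measured by fluorescent RT-PCR and capillary electrophoresis, with DMSO as baseline.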

[17] = target: Hypoxia-inducible factor 1-alpha (Homo sapiens) (UniProt Q16665); assay: ATG_HIF1a_CIS: Attagene CIS-FACTORIAL HepG2 Assay for human Hypoxia Inducible Factor 1 (HIF1A) (AID 2282951); details: HepG2 Attagene cis-factorial HIF1a reporter transcription; actives raise or lower the signal
In short: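 Endogenous-TF cis reporter readout, human HepG2 cells, 24 h incubation; mRNA detected via RT-PCR and capillary electrophoresis fluorescence; DMSO-normalised bidirectional fitting.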

[18] = target: Bile acid receptor (Homo sapiens) (UniProt Q96RI1); assay: ATG_IR1_CIS: Attagene CIS-FACTORIAL HepG2 Assay for human Nuclear Receptor Subfamily 1 Group H Member 4 (NR1H4), IR1 submotif (AID 2282946); details: IR1 reporter transcription, actives raise or lower the signal
In short: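 HepG2 cells transiently transfected with multiple cis-promoter-driven reporter units to measure endogenous transcription factor activity; 24 h exposure. Reporter mRNA read by RT-PCR, FAM labelling, HpaI digestion and capillary electrophoresis. Bidirectional fit versus DMSO.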

[19] = ATG_PXRE_CIS: Attagene CIS-FACTORIAL HepG2 Assay for human Pregnane X Receptor Element (PXRE) (AID 2282957); details: HepG2 Attagene CIS-FACTORIAL PXRE reporter, mRNA; actives raise or lower the signal
In short: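 Cis-element reporter mRNA in human hepatoma HepG2 cells is measured 24 h post-dosing by RT-PCR, primer-extension labeling and capillary electrophoresis; gain or loss of signal is fitted relative to DMSO.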

[20] = ATG_PPRE_CIS: Attagene CIS-FACTORIAL HepG2 Assay for human Peroxisome Proliferator-activated Response Element (PPRE) (AID 2282958); details: HepG2 PPRE cis-element reporter, Attagene transcription factor profiling; actives raise or lower the signal
In short: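 After human HepG2 hepatoma cells were transiently transfected with cis-promoter reporter constructs, they were exposed to test chemicals for 24 hours. Reporter RNA was then reverse-transcribed, PCR-amplified, FAM-labeled, HpaI-digested and quantified by capillary electrophoresis.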

Measured: AC50

Sequence of Hypoxia-inducible factor 1-alpha (Homo sapiens) (Q16665 whole entry, looked up): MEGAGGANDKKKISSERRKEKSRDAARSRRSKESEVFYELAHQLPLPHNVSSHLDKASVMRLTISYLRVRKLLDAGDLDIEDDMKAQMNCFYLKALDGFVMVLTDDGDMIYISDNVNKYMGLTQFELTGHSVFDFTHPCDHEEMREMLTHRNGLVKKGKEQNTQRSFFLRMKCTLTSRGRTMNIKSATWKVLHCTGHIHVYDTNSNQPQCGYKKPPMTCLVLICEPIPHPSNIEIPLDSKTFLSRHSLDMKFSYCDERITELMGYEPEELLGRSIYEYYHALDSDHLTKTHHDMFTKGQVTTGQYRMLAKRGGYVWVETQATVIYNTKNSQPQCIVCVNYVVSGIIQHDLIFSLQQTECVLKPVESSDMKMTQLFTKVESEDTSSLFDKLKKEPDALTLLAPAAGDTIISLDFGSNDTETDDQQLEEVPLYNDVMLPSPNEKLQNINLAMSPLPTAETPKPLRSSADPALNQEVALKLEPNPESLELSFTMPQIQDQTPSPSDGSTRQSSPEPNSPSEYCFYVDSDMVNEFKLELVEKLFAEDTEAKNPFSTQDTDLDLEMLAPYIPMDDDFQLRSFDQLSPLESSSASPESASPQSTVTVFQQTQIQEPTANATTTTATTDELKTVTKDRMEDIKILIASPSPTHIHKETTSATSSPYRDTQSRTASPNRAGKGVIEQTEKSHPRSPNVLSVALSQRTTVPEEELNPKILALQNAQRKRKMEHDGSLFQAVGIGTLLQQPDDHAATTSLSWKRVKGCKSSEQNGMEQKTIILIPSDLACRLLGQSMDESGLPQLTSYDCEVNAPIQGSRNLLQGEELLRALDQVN
Sequence of Transcription factor Sp1 (Homo sapiens) (P08047 whole entry, looked up): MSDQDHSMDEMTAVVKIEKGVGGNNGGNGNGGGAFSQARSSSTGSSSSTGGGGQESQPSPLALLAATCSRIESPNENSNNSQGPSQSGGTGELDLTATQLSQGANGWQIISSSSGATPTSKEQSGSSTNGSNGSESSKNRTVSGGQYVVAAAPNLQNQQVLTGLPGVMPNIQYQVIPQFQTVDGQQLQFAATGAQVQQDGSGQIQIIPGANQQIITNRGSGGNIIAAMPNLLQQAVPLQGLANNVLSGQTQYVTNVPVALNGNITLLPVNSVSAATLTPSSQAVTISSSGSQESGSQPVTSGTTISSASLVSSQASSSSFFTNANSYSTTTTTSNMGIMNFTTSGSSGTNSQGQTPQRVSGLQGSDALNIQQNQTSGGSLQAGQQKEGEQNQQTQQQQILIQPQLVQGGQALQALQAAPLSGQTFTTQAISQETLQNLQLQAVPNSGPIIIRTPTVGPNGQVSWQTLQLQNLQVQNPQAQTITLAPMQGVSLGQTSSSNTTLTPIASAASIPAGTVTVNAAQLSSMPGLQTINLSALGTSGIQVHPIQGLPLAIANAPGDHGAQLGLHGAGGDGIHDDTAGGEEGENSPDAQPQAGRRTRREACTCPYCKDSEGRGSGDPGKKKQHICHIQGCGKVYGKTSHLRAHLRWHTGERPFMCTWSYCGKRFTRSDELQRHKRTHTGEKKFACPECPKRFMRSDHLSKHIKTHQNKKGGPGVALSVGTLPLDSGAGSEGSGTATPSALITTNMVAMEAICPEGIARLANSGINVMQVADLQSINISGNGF
Sequence of Paired box protein Pax-6 (Homo sapiens) (P26367 whole entry, looked up): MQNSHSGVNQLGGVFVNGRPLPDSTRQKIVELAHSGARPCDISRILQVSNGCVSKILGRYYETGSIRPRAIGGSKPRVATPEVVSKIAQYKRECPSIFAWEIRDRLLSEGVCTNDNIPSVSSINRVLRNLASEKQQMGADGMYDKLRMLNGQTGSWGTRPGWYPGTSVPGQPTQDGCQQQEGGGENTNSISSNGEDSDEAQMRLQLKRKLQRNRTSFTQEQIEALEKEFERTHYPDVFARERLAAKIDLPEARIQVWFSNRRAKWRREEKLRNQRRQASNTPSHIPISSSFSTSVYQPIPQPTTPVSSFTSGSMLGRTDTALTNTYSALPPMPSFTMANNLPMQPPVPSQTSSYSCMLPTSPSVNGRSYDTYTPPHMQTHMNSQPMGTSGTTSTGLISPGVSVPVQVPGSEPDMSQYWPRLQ
Sequence of Hepatocyte nuclear factor 6 (Homo sapiens) (Q9UBC0 whole entry, looked up): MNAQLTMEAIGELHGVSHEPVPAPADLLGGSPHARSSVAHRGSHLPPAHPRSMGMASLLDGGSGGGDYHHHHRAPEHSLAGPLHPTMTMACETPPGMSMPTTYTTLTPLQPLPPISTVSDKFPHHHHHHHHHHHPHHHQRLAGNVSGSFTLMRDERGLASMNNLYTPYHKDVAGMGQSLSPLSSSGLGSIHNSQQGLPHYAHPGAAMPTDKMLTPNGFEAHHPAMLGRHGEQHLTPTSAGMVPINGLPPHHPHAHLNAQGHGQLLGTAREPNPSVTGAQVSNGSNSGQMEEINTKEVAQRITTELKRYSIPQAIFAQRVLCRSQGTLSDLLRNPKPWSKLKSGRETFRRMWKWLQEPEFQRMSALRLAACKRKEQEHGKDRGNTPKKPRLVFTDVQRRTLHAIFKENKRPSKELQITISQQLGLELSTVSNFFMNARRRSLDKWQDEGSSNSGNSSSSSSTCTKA
Sequence of Heat shock factor protein 1 (Homo sapiens) (Q00613 whole entry, looked up): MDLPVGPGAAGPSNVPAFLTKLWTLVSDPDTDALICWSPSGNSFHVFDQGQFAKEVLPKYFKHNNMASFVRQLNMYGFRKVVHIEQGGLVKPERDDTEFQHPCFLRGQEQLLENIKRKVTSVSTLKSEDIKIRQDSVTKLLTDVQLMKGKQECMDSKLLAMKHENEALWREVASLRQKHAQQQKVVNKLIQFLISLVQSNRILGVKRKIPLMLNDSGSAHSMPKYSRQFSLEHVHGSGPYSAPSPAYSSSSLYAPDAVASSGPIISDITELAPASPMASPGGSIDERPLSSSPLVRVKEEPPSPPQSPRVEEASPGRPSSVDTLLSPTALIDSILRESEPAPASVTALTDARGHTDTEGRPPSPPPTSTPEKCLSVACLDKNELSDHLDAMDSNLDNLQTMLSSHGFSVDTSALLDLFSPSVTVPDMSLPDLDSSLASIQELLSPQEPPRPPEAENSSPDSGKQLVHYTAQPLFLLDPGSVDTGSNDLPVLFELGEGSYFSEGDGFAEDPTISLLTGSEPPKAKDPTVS
Sequence of Signal transducer and activator of transcription 3 (Homo sapiens) (P40763 whole entry, looked up): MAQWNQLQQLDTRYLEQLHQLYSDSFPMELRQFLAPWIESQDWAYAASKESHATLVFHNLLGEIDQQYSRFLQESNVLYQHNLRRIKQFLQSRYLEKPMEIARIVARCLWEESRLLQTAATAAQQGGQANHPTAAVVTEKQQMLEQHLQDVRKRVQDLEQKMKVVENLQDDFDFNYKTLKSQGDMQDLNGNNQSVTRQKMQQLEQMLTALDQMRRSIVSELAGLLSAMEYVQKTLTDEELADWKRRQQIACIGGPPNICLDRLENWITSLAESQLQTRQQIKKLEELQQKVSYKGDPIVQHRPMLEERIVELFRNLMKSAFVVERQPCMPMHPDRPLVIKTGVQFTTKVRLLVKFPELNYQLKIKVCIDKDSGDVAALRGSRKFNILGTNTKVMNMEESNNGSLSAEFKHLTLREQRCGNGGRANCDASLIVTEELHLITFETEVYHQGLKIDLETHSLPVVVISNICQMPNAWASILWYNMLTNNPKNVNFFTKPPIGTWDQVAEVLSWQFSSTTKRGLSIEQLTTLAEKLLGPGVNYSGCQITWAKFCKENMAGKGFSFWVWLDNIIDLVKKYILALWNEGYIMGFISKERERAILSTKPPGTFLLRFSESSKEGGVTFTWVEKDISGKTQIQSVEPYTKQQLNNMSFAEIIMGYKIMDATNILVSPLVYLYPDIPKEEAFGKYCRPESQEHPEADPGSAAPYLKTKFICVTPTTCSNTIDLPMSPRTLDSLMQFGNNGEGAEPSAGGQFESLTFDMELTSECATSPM
Sequence of Bile acid receptor (Homo sapiens) (Q96RI1 whole entry, looked up): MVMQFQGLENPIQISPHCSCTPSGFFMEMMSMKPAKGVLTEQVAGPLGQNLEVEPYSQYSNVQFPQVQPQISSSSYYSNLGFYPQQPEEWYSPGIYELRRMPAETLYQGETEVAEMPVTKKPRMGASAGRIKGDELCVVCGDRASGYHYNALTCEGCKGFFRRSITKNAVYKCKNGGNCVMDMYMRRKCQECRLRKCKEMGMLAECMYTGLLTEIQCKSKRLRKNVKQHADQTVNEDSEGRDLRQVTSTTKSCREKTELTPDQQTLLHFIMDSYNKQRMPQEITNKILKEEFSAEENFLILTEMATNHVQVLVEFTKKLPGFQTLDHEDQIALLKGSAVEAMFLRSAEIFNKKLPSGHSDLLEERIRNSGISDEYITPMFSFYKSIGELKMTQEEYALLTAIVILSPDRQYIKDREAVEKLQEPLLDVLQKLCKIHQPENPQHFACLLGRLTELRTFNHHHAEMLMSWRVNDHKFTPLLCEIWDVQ

CCCCOCCOP(=O)(OCCOCCCC)OCCOCCCC
inactive: [1] | [2] | [3] | [4] | [5] | [6] | [7] | [8] | [9] | [10] | [11] | [12] | [13] | [14] | [15] | [16]
active: [2] 24.7 µM

O=C(O)CF
not listed: [1] | [6] | [8] | [13] | [18] | [19] | [20]
inactive: all other assays above

CCCCC(CC)COC(=O)c1c(Br)c(Br)c(Br)c(Br)c1C(=O)OCC(CC)CCCC (stereo not drawn)
active: [19] 19.9 µM
not listed: [17] | [20]
inactive: all other assays above

CN(C)C(=O)Cl
not listed: [13] | [18]
inactive: all other assays above

CCCN(CCC)c1c([N+](=O)[O-])cc(C(C)C)cc1[N+](=O)[O-]
not listed: [1] | [18] | [19] | [20]
inactive: all other assays above

c1ccc2c(c1)Nc1ccccc1S2
active: [19] 17.1 µM
not listed: [1] | [16] | [17] | [18] | [20]
inactive: all other assays above

CCCCN(CC)C(=O)SCCC
not listed: [17] | [19]
inactive: all other assays above

COCCOCCO
not listed: [1] | [18]
inactive: all other assays above
